Where “and” joins values, the source holds several entries; their conditions need not be identical. Equal entries are not always repeated. Among all 5,500 compounds or so, about 2,000 (36%) were called active. Not shown: some 18% with an inconclusive outcome. Rule as the data show it: active = normalized growth mostly below about 0.91 (no sharp cut-off); inconclusive = no clear call, values can overlap the other calls; inactive = mostly above about 0.92. This is one part of the list.
Assay: chemical genetic growth profiling, strain panel (AID 1159580);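 also: tested at 20 µM; growth read once vehicle control cultures reached saturation at 30 °C; 1 = growth at the plate median or of vehicle wells; lower values mean less growth of the strain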
Conditions: S. cerevisiae deletion strains, growth OD

Measured: normalized growth

CON
inactive: locus YAL013W, strain DEP1, stronger effect = lower value 0.992 | locus YAL021C, strain ccr4, stronger effect = lower value 0.994 | locus YAL026C, strain drs2, stronger effect = lower value 1.01 | locus YAL030W, strain snc1, stronger effect = lower value 1.02 | locus YBL061C, strain skt5, stronger effect = lower value 1.01 | locus YBR009C, strain hhf1, stronger effect = lower value 1.01 | locus YBR021W, strain FUR4, stronger effect = lower value 1 | locus YBR023C, strain chs3, stronger effect = lower value 1.01 | locus YBR171W, strain sec66, stronger effect = lower value 0.995 | locus YBR229C, strain ROT2, stronger effect = lower value 1 | locus YBR231C, strain swc5, stronger effect = lower value 1.01 | locus YBR279W, strain paf1, stronger effect = lower value 0.991 | locus YCL011C, strain gbp2, stronger effect = lower value 1.02 | locus YCL016C, strain dcc1, stronger effect = lower value 1.04 | locus YCL029C, strain bik1, stronger effect = lower value 0.976 | locus YCL069W, strain vba3, stronger effect = lower value 0.976 | locus YCR088W, strain abp1, stronger effect = lower value 0.987 | locus YDL005C, strain med2, stronger effect = lower value 0.994 | locus YDL035C, strain GPR1, stronger effect = lower value 0.988 | locus YDL040C, strain nat1, stronger effect = lower value 0.994 | locus YDL074C, strain BRE1, stronger effect = lower value 1.04 | locus YDL101C, strain DUN1, stronger effect = lower value 1.01 | locus YDL134C, strain PPH21, stronger effect = lower value 0.997 | locus YDL185W, strain tfp1, stronger effect = lower value 0.968 | locus YDL192W, strain arf1, stronger effect = lower value 0.986 | locus YDR001C, strain nth1, stronger effect = lower value 0.998 | locus YDR069C, strain doa4, stronger effect = lower value 1.02 | locus YDR101C, strain arx1, stronger effect = lower value 1.02 | locus YDR137W, strain rgp1, stronger effect = lower value 1.03 | locus YDR150W, strain NUM1, stronger effect = lower value 0.993 | locus YDR159W, strain sac3, stronger effect = lower value 0.993 | locus YDR162C, strain NBP2, stronger effect = lower value 0.98 | locus YDR195W, strain ref2 0.993 | locus YDR297W, strain sur2, stronger effect = lower value 1.02 | locus YDR318W, strain mcm21, stronger effect = lower value 0.99 | locus YDR334W, strain swr1, stronger effect = lower value 0.975 | locus YDR335W, strain msn5, stronger effect = lower value 1.02 | locus YDR388W, stronger effect = lower value 1.01 | locus YDR392W, strain spt3, stronger effect = lower value 1.12 | locus YDR502C, strain sam2, stronger effect = lower value 0.999 | locus YEL003W, strain gim4, stronger effect = lower value 0.993 | locus YEL037C, strain rad23, stronger effect = lower value 0.984 | locus YEL061C, strain CIN8 (second series), stronger effect = lower value 0.99 | locus YEL061C, strain CIN8, stronger effect = lower value 0.997 | locus YER015W, strain faa2, stronger effect = lower value 1.01 | locus YER016W, strain bim1, stronger effect = lower value 1.02 | locus YER110C, stronger effect = lower value 0.981 | locus YER111C, strain swi4, stronger effect = lower value 1.01 | locus YER155C, strain BEM2 (second series), stronger effect = lower value 1.05 | locus YER155C, strain BEM2, stronger effect = lower value 0.991 | locus YER167W, strain BCK2, stronger effect = lower value 0.997 | locus YFR010W, strain ubp6, stronger effect = lower value 0.976 | locus YGL078C, strain dbp3, stronger effect = lower value 0.984 | locus YGL086W, strain mad1, stronger effect = lower value 1.02 | locus YGL167C, strain pmr1, stronger effect = lower value 0.993 | locus YGL173C, strain kem1, stronger effect = lower value 0.998 | locus YGL227W, strain vid30, stronger effect = lower value 0.995 | locus YGL240W, strain doc1, stronger effect = lower value 0.994 | locus YGL248W, strain PDE1, stronger effect = lower value 1.02 | locus YGL253W, strain hxk2, stronger effect = lower value 1.01 | locus YGR135W, strain pre9, stronger effect = lower value 0.982 | locus YGR229C, strain SMI1, stronger effect = lower value 1.01 | locus YGR252W, strain gcn5, stronger effect = lower value 1.03 | locus YHR013C, strain ard1, stronger effect = lower value 1.03 | locus YHR027C, strain rpn1, stronger effect = lower value 1.02 | locus YHR030C, strain SLT2, stronger effect = lower value 0.989 and 0.974 | locus YHR079C, strain IRE1 (second series), stronger effect = lower value 0.98 | locus YHR079C, strain IRE1, stronger effect = lower value 0.987 | locus YHR094C, strain hxt1, stronger effect = lower value 1 | locus YHR129C, strain ARP1, stronger effect = lower value 0.997 | locus YHR142W, strain chs7, stronger effect = lower value 1.01 | locus YHR200W, strain rpn10, stronger effect = lower value 0.969 | locus YIL066C, strain RNR3, stronger effect = lower value 1.02 | locus YIL073C, strain SPO22, stronger effect = lower value 0.941 | locus YIL125W, strain kgd1, stronger effect = lower value 0.999 | locus YIR030C, strain dcg1, stronger effect = lower value 0.993 | locus YJL092W, strain hpr5, stronger effect = lower value 0.998 | locus YJL095W, strain BCK1 (second series), stronger effect = lower value 1.02 | locus YJL095W, strain BCK1, stronger effect = lower value 1.06 and 0.986 | locus YJL115W, strain asf1, stronger effect = lower value 0.989 | locus YJL129C, strain trk1, stronger effect = lower value 1.02 | locus YJL134W, strain LCB3, stronger effect = lower value 0.99 | locus YJL154C, strain vps35, stronger effect = lower value 0.981 | locus YJL164C, strain tpk1, stronger effect = lower value 0.996 | locus YJL166W, strain qcr8, stronger effect = lower value 0.981 | locus YJL168C, strain set2, stronger effect = lower value 0.996 | locus YJL187C, strain SWE1 (second series), stronger effect = lower value 1.01 | locus YJR043C, strain POL32, stronger effect = lower value 1.01 | locus YJR066W, strain TOR1, stronger effect = lower value 0.92

Source: PubChem BioAssay AID1159580 (chemical genetic matrix, 2015)
